Experimental findings from PubChem BioAssay AID1578 (Sanford-Burnham Center for Chemical Genomics, 2009) are described below.

Values joined by “and” are separate entries in the source; they are usually repeats but may differ in a detail not shown here. Equal entries are not always repeated. The campaign covered roughly 290,000 compounds. About 3,000 (1%) were called active. Cut-off read from the data, not from the text of the source: active = inhibition mostly above about 36% (no sharp cut-off); inactive = mostly below about 34%. Many of the other results were omitted from the sample, so actives are more common in it than they were. Where a structure was tested more than once in an assay, its records may differ in their call.

A short description of the assay: inhibition of NOD1-driven NF-kB reporter – cell-based, luminescence, uHTS, primary screen (AID 1578).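 Note: HEK-293T reporter cells stimulated with the NOD1 agonist gamma-tri-DAP.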 The following applies: NOD1-driven NF-kB luciferase reporter cells, at 4 µM, stronger effect = higher value.
For `Oc1c(N=Nc2ccc(F)cc2)ccc2ccccc12`, the inhibition was -69.9% (inactive).
In the case of `Cc1cc(NC(=O)CSc2cn(CCNC(=O)c3ccc(Cl)cc3)c3ccccc23)no1` it was 75.9% (active); in that of `O=C(CN1CCOCC1)OCCCc1ccccc1`, -23.1% (inactive).
In the case of `COC(=O)c1cn(-c2ccccc2)nc1-c1ccccc1` it was -4.9% (inactive); in that of `Cc1nccn1CC(O)COc1ccc([N+](=O)[O-])cc1` (configuration not stated), -5.8% (inactive).
In the case of `COC(=O)c1ccc(CSc2cc(C)c3ccccc3n2)o1` it was -55.1% (inactive); in that of `CN(Cc1ccccc1F)c1nc(-c2cccs2)nc2ccccc12`, 67.9% (active); in that of `CCOc1ccc(N(CC(=O)O)S(=O)(=O)c2ccc(F)cc2)cc1`, 22.2% (inactive).
On to `COc1cccc2c1Oc1ncccc1N(C(=O)CCC(=O)NCc1ccccc1)C2`, for which the inhibition is -19.2% (inactive).
The result for `Cc1ccc(C2N(c3cccc(Cl)c3)C(=O)N3CCCN23)cc1` (configuration not stated) reads 4.2% (inactive).
In the case of `Cc1ccc2oc(-c3ccc(NC(=O)c4cccnc4)cc3)nc2c1` it was -27.5% (inactive).
In the case of `C=CCOC(=O)c1sc(NC(=O)c2ccc(OC)cc2)nc1C` it was -27.6% (inactive).
For `O=C(c1ccc(Br)cc1)N(c1ccccn1)C1CCCCC1`, the inhibition is -12.8% (inactive).
The result for `Cc1ccsc1/C=N/N=C/c1sccc1C` reads 76.7% (active); that for `Cc1ccc(CN2C3CCCC2CC(NC(=O)c2ccc(F)cc2)C3)cc1` (configuration not stated), -0.1% (inactive).
The result for `O=C(Nc1cc2ccccc2oc1=O)c1ccccc1` reads 22.4% (inactive).
The result for `Cc1cc(C)nc(NS(=O)(=O)c2ccc(NC(=O)c3ccc4c(c3)OCCO4)cc2)n1` reads -42.8% (inactive); that for `COc1ccc([N+](=O)[O-])cc1N(CC(=O)NCC1CCCO1)S(C)(=O)=O` (configuration not stated), -19.1% (inactive); that for `CCOC(=O)c1c(C)sc2c1N(C(=O)CCl)c1cc(Cl)ccc1S2`, 55.3% (active).
As to `CCCCNS(=O)(=O)c1ccc2nc(SCC(=O)Nc3ccccc3)[nH]c2c1`, the inhibition was -15.3% (inactive).
`Cc1ccc(NS(=O)(=O)c2ccc3[nH]c(=O)[nH]c3c2)c(C)c1`: the inhibition was -12.1% (inactive).
As for `CCOc1ccc(N/C(=N/c2nc(C)cc(C)n2)NC(C)=O)cc1`, the inhibition was -12% (inactive).
On to `Cc1cc(C2=NNC(=NC3CC3)SC2)c(C)n1-c1c(C)n(C)n(-c2ccccc2)c1=O`, for which the inhibition is -12.6% (inactive).
In the case of `COc1ccc(-c2c(-c3cc(OC)c(OC)c(OC)c3)noc2C)cn1`, the inhibition is -8.6% (inactive).
As for `CCOC(=O)C1CCN(S(=O)(=O)c2c(C)noc2C)CC1`, the inhibition was -15.9% (inactive).
The result for `COc1ccc(C(=O)n2c(N)nc3ccccc32)cc1OC` reads -61.2% (inactive).
The result for `CCOc1ccc(-c2[nH]ncc2Oc2cccc(OC)c2)c(O)c1` reads 10.8% (inactive); that for `COc1ccc(OCc2nc(N)nc(Nc3cccc(C)c3C)n2)cc1`, -7% (inactive).
In the case of `Cc1nnsc1S(=O)(=O)c1ccccc1` it was -10.8% (inactive); in that of `COc1cccc(-n2nnc3c(=O)n(CC(=O)N4CCCCC4)cnc32)c1`, -13.7% (inactive).
`O=[N+]([O-])c1ccc(-c2cnc3ccccc3n2)cc1`: the inhibition was -42.9% (inactive).
With `Cc1oc(-c2ccc3c(c2)OCCO3)cc1C(=O)NCC(=O)O`, the inhibition was -22.5% (inactive).
In the case of `CCOc1ccc2c(c1)OC(c1ccc(OC)cc1)(C(F)(F)F)NC2=O` (configuration not stated) it was -30.6% (inactive); in that of `Cc1ccc2nc(N3CCN(S(=O)(=O)c4ccc(C)c(Cl)c4)CC3)c(C#N)cc2c1`, -0.6% (inactive).
The result for `Cc1cc(CNC(=O)c2ccc(C)c([N+](=O)[O-])c2)c2ccccc2n1` reads 26.1% (inactive).
The result for `COc1ccc(NC(=O)CSc2nnc(Cc3cccn3C)n2-c2ccc(OC)cc2)cc1` reads 0.1% (inactive); that for `CN(C)c1ccc(/C=C/c2cccc[n+]2[O-])cc1`, 2.7% (inactive); that for `CC(=O)NCc1ccc(C(=O)CCl)s1`, 88.3% (active).
For `COc1ccccc1NC(=O)Nc1ccc2c(c1)nc(C)n2C`, the inhibition was -28.8% (inactive).
The result for `Cc1ccc2c(c1)N(C(=O)CCC(=O)NCc1cccnc1)CC(C)O2` (configuration not stated) reads -33% (inactive).
The result for `Cc1cc(/C=c2\sc3nc4ccccc4n3c2=O)c(C)n1-c1ccc(C(=O)O)cc1` reads 20.6% (inactive); that for `COc1ccc(S(=O)(=O)NC(Cc2ccccc2)C(=O)O)cc1` (configuration not stated), -1.3% (inactive).
In the case of `O=C(O)c1ccc(-c2ccc(Cl)cc2Cl)o1` it was -54% (inactive).
On to `CCCCNC(=O)[C@H](Cc1c[nH]c2ccccc12)NC(=O)c1ccccc1Cl`, for which the inhibition was -18.4% (inactive).
The result for `CCOC(=O)C1=C(CCl)NC(=O)NC1c1ccc2c(c1)OCO2` (configuration not stated) reads 72.5% (active); that for `Cc1ccc2nc(NC(=O)CCCc3nc4ccccc4s3)sc2c1`, -29% (inactive).
Take `COC(=O)CN1C(=S)N(Cc2ccccc2)C(=O)C1CC(=O)Nc1ccc(Br)cc1` (configuration not stated): the inhibition was 28.8% (inactive).
On to `CN1/C(=C\C(=S)NC(=O)c2ccccc2Cl)C(C)(C)c2ccccc21`, for which the inhibition is -48.3% (inactive).
The result for `Cc1ccccc1-c1nc(-c2ccccn2)no1` reads 11.7% (inactive).
In the case of `COc1ccccc1S(=O)(=O)N1CCC(C(=O)O)(c2ccccc2)CC1` it was 14.5% (inactive).
The result for `CCCc1nc(SCC(=O)N2CCN(c3ccccc3)CC2)c2c(=O)n(C)c(=O)n(C)c2n1` reads 9% (inactive).
For `CCN(CC)c1ccc(N2C(=O)/C(=C\c3cccs3)SC2=S)cc1`, the inhibition was -102% (inactive).
On to `CCCCCCCC(=O)N/N=C(\C)c1cccnc1`, for which the inhibition is 7.8% (inactive).
The result for `Cc1nnc(NC(=O)Nc2cccc(Cl)c2)s1` reads -14.6% (inactive).
In the case of `Cc1ccc(C(=O)C(C)N2C(=O)NC(C)(c3ccccc3)C2=O)cc1` (configuration not stated) it was -36.5% (inactive); in that of `O=C(CSc1nnc(-c2ccccc2)n1-c1ccccc1)c1cccs1`, -1.9% (inactive); in that of `Cc1ccc(C(=O)Nc2ncn[nH]2)cc1`, -32.8% (inactive).
The result for `O=C(O)CSc1nnc(CSc2nc3ccccc3s2)n1-c1ccccc1` reads -26.6% (inactive); that for `CCOC(=O)N1CCN(C(=O)C2CCN(Cc3ccc(O)c(OCC)c3)CC2)CC1`, -15.5% (inactive).
Turning to `CN(C)Cc1ccc(F)cc1Sc1ccc(Cl)cc1Cl`, the inhibition was -13.9% (inactive).
The result for `CCC1CCCCN1S(=O)(=O)c1ccc(NC(=O)c2cccs2)cc1` (configuration not stated) reads -29.4% (inactive).
In the case of `O=C(CCl)NC1CCCc2ccccc21` (configuration not stated) it was 59% (active).
The result for `Cc1ccc(S(=O)(=O)NCc2ccc(C(=O)N3CCCC3)cc2)cc1` reads -46% (inactive).
Turning to `C=CCn1c(C)cc(C2=NNC(=NCC)SC2)c1C`, the inhibition was 103% (active).
In the case of `COc1ccc(-c2ccc(C(C)=O)cc2)cc1[C@H]1[C@H]2C=CC[C@@H](C)[C@@H]2C(=O)N1Cc1ccccc1` it was -4.4% (inactive); in that of `CC(C)(C)N1C(=O)[C@H]2[C@@H](c3ccc(Br)cc3)N3C(=O)N(c4cccc(Br)c4)C(=O)[C@@]3(Cc3ccccc3)[C@H]2C1=O`, -11.7% (inactive); in that of `C#CCOC(=O)c1cc(Cl)c(=O)n(Cc2ccc(Cl)cc2Cl)c1`, 12.3% (inactive).
In the case of `Cc1cc(OCC(=O)N(C(C)C)C(C)C)ccc1Cl` it was -6.4% (inactive).
In the case of `COc1cccc(OCC(=O)Nc2ccncc2)c1` it was -11.4% (inactive); in that of `CC(C)(C)c1ccc(-c2cc(-c3ccccc3O)[nH]n2)cc1`, 25.5% (inactive); in that of `O=C(O)c1cc(-c2ccco2)nc2ccc(Br)cc12`, 75.3% (active) and -18.2% (inactive).
In the case of `COc1ccc(Oc2nc3c(c(=O)n(C)c(=O)n3C)n2C)cc1`, the inhibition was 18.3% (inactive).
In the case of `O=[N+]([O-])c1ccc(-c2c(O)c3ccccc3c3nc4ccccc4nc23)cc1` it was 87.7% (active).
In the case of `Cn1c(Cc2ccccc2)nnc1SCC(=O)N1CCN(c2ccccc2)CC1` it was -14.3% (inactive); in that of `CC(Cl)C(=O)Nc1ncc(C(F)(F)F)cc1Cl` (configuration not stated), -12% (inactive).
The result for `CCN(CC(=O)NCc1ccc(Cl)cc1)C(=O)/C=C/c1ccc(Cl)c([N+](=O)[O-])c1` reads -18.8% (inactive).
As to `CCc1cccc2c(C(=O)COC(=O)C3=NNC(=O)CC3)c[nH]c12`, the inhibition is -12.4% (inactive).
The result for `O=C(Nc1ccc(OC(F)F)c(Cl)c1)Nc1ccc2c(c1)OCO2` reads -34.5% (inactive); that for `Cc1nc2sc(C(N)=O)c(N)c2c(C)c1CC(=O)c1ccccc1`, 84.2% (active); that for `Cc1cccc(C(=O)N=c2sccn2C)c1[N+](=O)[O-]`, -69.7% (inactive).
The result for `CCOC(=O)c1sc(N(Cc2ccccc2)C(=O)COC(=O)c2ccc(O)cc2)nc1C` reads 62.2% (inactive); that for `NC(=O)CC(NC(=O)c1ccccc1)c1ccc(NCCOc2ccccc2)c([N+](=O)[O-])c1` (configuration not stated), 1.2% (inactive); that for `CCOc1ccc(CCNC(=O)c2cc3sccc3n2C)cc1OCC`, 26.3% (inactive).
On to `O=C(O)/C=C/C(=O)NC1CCS(=O)(=O)C1` (configuration not stated), for which the inhibition was 99.9% (active).
In the case of `CCc1cccc2c(C(=O)COC(=O)c3cccc(S(=O)(=O)N(C)C4CCCCC4)c3)c[nH]c12` it was 77.3% (active); in that of `CCOc1cc(/C=N\Nc2ncc(F)c(N3CCOCC3)n2)ccc1Oc1nc(Cl)ncc1F`, 19.9% (inactive); in that of `COc1ccc2c(c1)C(=O)C(=O)N2CC1COc2ccccc2O1` (configuration not stated), -10% (inactive).
In the case of `CN(c1cccc(Cl)c1)S(=O)(=O)c1cccc(C(=O)Nc2nc3ccccc3[nH]2)c1` it was 53% (inactive); in that of `COc1ccc(OC(C)C(=O)N2CCCc3ccccc32)cc1` (configuration not stated), -45.6% (inactive); in that of `O=C(Oc1ccc2ccc(=O)oc2c1)C1CCCCC1`, -28.4% (inactive).
In the case of `COc1cccc(OCc2cc(C(=O)N(C)C3CC(C)(C)NC(C)(C)C3)no2)c1` it was -22.6% (inactive).
On to `Cc1ccc(C(=O)/C=C/c2ccccc2)o1`, for which the inhibition is -0.9% (inactive).
As to `CCN(CC)C(=O)C[n+]1cccc(/C=N/O)c1`, the inhibition is -12.8% (inactive).
The result for `Cc1ccc(NC(=O)c2sc(C)nc2C)c(C)c1` reads -0.8% (inactive); that for `COc1ccc(Cl)cc1NC(=O)CCc1nnc2ccc(N3CCC4(CC3)OCCO4)nn12`, 10.7% (inactive); that for `CC1(C)C(C=C(Cl)Cl)C1C(=O)N/N=C/c1ccccc1F` (configuration not stated), 80.1% (active).
The result for `COc1ccccc1C(=O)NC1CC2CCC(C1)N2Cc1ccccc1` (configuration not stated) reads -9.7% (inactive).
